SKKanGAS inh: blocks kanamycin growth of S. pyogenes SKKanGAS strain | BacTiter-Glo, 6 h | inhibition, % at 7.5 µM | hit rate 1.3% among 300,000;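 active = mean replicate score, as percent of positive control median, at least 50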;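 note: strain carries kanamycin resistance gene driven by streptokinase promoter and grows in 40 µg/ml kanamycin; loss of luminescence reflects streptokinase promoter inhibition or plain growth inhibition; 0% = median of DMSO wells and 100% = positive control at its reference dose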
TIM10 inh: growth inhibitors of TIM10 yeast strain; hit rate 1.4% among 330,000; S. cerevisiae TIM10 strain growth, BacTiter-Glo luminescence, 24 h; inhibition, % at 10 µM;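 active = inhibition of 40% or more at the single tested concentration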;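 note: wild-type TIM10 isogenic control strain grown at permissive 25 °C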
tim10-1 inh: inhibits growth of tim10-1 mutant yeast; hit rate 2.2% among 330,000; inhibition, % at 20 µM; S. cerevisiae tim10-1 ts strain growth, BacTiter-Glo, 24 h;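 active = inhibition of at least 40%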;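 note: mutant grown at 25 °C; 0% = DMSO wells with yeast and 100% = wells holding no yeast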
tim23-1 inh: tim23-1 yeast growth inhibition; S. cerevisiae tim23-1 growth, BacTiter-Glo luminescence, 24 h; inhibition, % at 20 µM; hit rate 1.3% among 330,000; AID 463212;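 active = growth inhibition of the mutant yeast at or above 50%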;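 note: temperature-sensitive mutant grown at 25 °C; plate controls were DMSO-treated mutant yeast for no effect and medium wells lacking yeast for full effect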
PfHsp90 set2: reduces growth (ATP signal) of yeast expressing P. falciparum Hsp90; S. cerevisiae expressing PfHsp90, BacTiter-Glo ATP, 48 h; yeast lacking PDR1 and PDR3 efflux regulators; inhibition, % at 9.4 µM; hit rate 0.32% among 310,000; AID 504621;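 active = every replicate shows inhibition above about 80%, whatever the replicate mean, limit read from the data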;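 note: 0% = DMSO neutral controls and 100% = 20 µM radicicol positive controls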
TIM10 conf: confirmation of TIM10 yeast growth inhibitors; hit rate 63% among 4,600; AID 463215; S. cerevisiae tim10 strain growth, BacTiter-Glo luminescence, 24 h; inhibition, % at 10 µM; shares compounds with TIM10 inh;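 active = inhibition of yeast growth at or above a set limit in either of two replicates at 10 µM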;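 note: this counterscreen used the strain with wild-type TIM10; 0% = yeast with DMSO and 100% = medium wells lacking yeast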
* marks the source's active call; other numbers are inactive results; · = not tested or not shown. This is a sample that favours compounds with a hit; in the whole collection about 4.4% have one here.

SMILES	SKKanGAS inh	TIM10 inh	tim10-1 inh	tim23-1 inh	PfHsp90 set2	TIM10 conf
O=S(=O)(Nc1ccc(-n2cccc2)cc1)c1ccc(Cl)c(Cl)c1	50*	45*	-57	40	-15	41*
O=C1c2ccccc2C(=O)N1SC1CCCCC1	-1	65*	33	10	106*	83*
COc1ccc(S(N)(=O)=O)cc1C(=O)OCC(=O)N1CC(=O)Nc2ccccc21	·	-1	-9	2	6	·
Cc1c(C)c2ccc(OC(C)C(=O)N3C[C@H]4C[C@@H](C3)c3cccc(=O)n3C4)c(C)c2oc1=O (stereo partly specified)	-2	59*	-13	-4	23	-7
COC(=O)c1c(NC(=O)Cc2ccccc2)sc(C)c1C	24	7	-6	20	5	·
O=[N+]([O-])CC(c1ccccc1)c1c[nH]c2ccccc12 (stereo unspecified)	10	45*	19	39	·	55*
CC(C)(C)c1ccc(-n2nc(C#N)c(Cl)cc2=O)cc1	-12	48*	21	-36	100*	47*
Cc1[nH]c(=S)sc1Cc1ccc(Cl)c(Cl)c1	28	42*	28	18	·	-13
CC(C)Cc1nc2sc3c(c2c(=O)n1N)CC(C(C)C)OC3 (stereo unspecified)	-5	-26	-13	5	11	·
Cc1cc(Sc2ncnc(N)c2[N+](=O)[O-])ncn1	0	42*	27	30	-3	27
COc1ccc(C2CC(=O)Oc3cc(C)cc(C)c32)cc1 (stereo unspecified)	·	-7	12	44	-34	·
COc1cc(NC(=O)CCC(=O)N2CCN(S(=O)(=O)c3ccc(C)cc3)CC2)cc(OC)c1	·	·	·	·	9	·
CC1(C)Cc2noc(N)c2C(C)(C)N1OC(=O)c1ccccc1	-4	24	9	14	10	·
Nn1c(SCc2ccc(Br)cc2)nnc1-c1ccccn1	-11	46*	16	41	20	60*
O=C(NC(=S)NNC(=O)c1ccccc1O)c1cccnc1	10	-1	-9	1	16	·
Cc1cc(=O)oc2cc(OCC(=O)NC3CCN(Cc4ccccc4)CC3)c(Cl)cc12	0	17	9	7	15	·
CC12CCC(C(=O)NC3CCCC3)(CC1=O)C2(C)C (stereo unspecified)	-5	6	-3	15	-1	·
Cc1ccc(/C=C/C(=O)c2cc(Br)ccc2OC(=O)c2ccco2)cc1	19	47*	37	40	-14	44*
CC(C)(C)n1nnnc1C(c1ccncc1)N(Cc1ccccc1)Cc1ccco1 (stereo unspecified)	26	42*	31	34	0	-4
CCCc1cc(=O)oc2cc(OC(=O)CN3C(=O)NC4(CCCC4)C3=O)ccc12	-1	12	4	15	-19	·
S=C(NCc1ccco1)Nc1cccc(Cl)c1Cl	1	41*	31	38	·	29
N=C1N(/N=C/c2ccccc2)C(=Nc2ccccc2)C(=S)N1c1ccccc1	22	57*	36	47	17	35*
CCOc1cc(/C=N/NC(=O)CNc2cccc(C)c2)ccc1OC(=O)c1ccccc1	32	22	25	17	0	·
O=C(OCC(=O)c1ccccc1Cl)C1=NN(c2ccccc2)C(=O)CC1	·	-5	9	6	·	·
C[C@@]12C(=O)Nc3ccccc3C(=O)N1[C@H]1c3cc(Cl)ccc3OC[C@@H]1[C@@H]2c1ccccc1	·	22	22	45	-36	·
CCOc1ccc(N(C(=O)c2cnccn2)C(C(=O)NC2CCCCC2)c2ccc(O)cc2)cc1 (stereo unspecified)	2	84*	17	16	15	-16
CC1(C)c2[nH]c3ccccc3c2C[C@@H]2C(=O)N(Cc3ccccc3F)C(=O)N21	18	41*	36	27	-12	26
O=C(CCl)Oc1ccc2occ(C(=O)c3cccs3)c2c1	-8	61*	17	-20	1	41*
COc1ccc(N2CCN(C(=O)CSc3ncnc4scc(-c5ccc(C)cc5)c34)CC2)cc1	30	43*	20	23	·	10
COc1ccc(/C=C(\C#N)C(=O)Nc2cccc(C)n2)cc1	0	-15	1	5	-14	·

High-throughput results as filed in PubChem.
